# Experimental data: PubChem BioAssay
# Calls of active or inactive are those of the source.
# What was measured:
# [1] = small molecules captured by biotinylated probe aFSTL3 – biochemical, small-molecule microarray, fluorescence 635/667, stem cell growth factor project, primary screen (AID 1064); conditions: higher = more signal;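 note: measures binding of the biotinylated anti-FSTL3 antibody to printed compounds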
# [2] = binders from COS7 lysate, DM2A8 probe, primary screen, torsin A project, cell lysate, small-molecule microarray, fluorescence 635/667 (AID 1065); conditions: higher = more signal, COS7 lysate expressing mutant human TOR1A
# [3] = small molecules captured by biotinylated probe aFGF2 – biochemical, small-molecule microarray, fluorescence 635/667, stem cell growth factor project, primary screen (AID 1067); conditions: higher = more signal;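 note: measures binding of biotinylated aFGF2 protein to printed compounds on slides; z-score merges feature fluorescence and signal-to-noise across triplicate slides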
# [4] = small molecules captured by biotinylated probe aFGF10 – biochemical, small-molecule microarray, fluorescence 635/667, stem cell growth factor project, primary screen (AID 1071); conditions: higher = more signal;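 note: score merges 667 nm spot intensity and signal to noise from triplicate slides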
# [5] = molecular target: Neurogenic locus notch homolog protein 2 (Homo sapiens) (UniProt Q04721); assay: small molecules binding Notch2 protein – biochemical, small-molecule microarray, 635 nm fluorescence, stem cell growth factors, primary screen (AID 1073); conditions: higher = more signal
# [6] = molecular target: Pro-neuregulin-1, membrane-bound isoform (Homo sapiens) (UniProt Q02297); assay: small molecules binding neuregulin-1 protein – biochemical, small-molecule microarray, fluorescence 635/667, psychiatric disease protein project, primary screen (AID 1075); conditions: NRG1 binding, 635 nm fluorescence, higher = more signal;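 note: score combines 667 nm spot fluorescence with signal to noise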
# [7] = system: Neuregulin-1 EGF-like domain; assay: small molecules binding NRG1 EGF domain – biochemical, small-molecule microarray, 635 nm fluorescence, primary screen (AID 1081); conditions: higher = more signal;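 note: binding of the protein to compounds printed on small-molecule microarray slides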
# [8] = FRG1 expression reporter modulators in myotubes – cell-based, C2C12 myotubes, firefly/Renilla luciferase, luminescence, FRG1 inhibition for FSHD, primary screen (AID 1084); conditions: FRG1 promoter luciferase, higher = more signal, called active from +8 up or from −8 down
# [9] = small molecules captured by biotinylated probe aFST – biochemical, small-molecule microarray, fluorescence 635/667, stem cell growth factor project, primary screen (AID 1086); conditions: higher = more signal;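 note: score merges 667 nm fluorescence with signal-to-noise of each printed compound spot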
# [10] = binders of probe aHhip on microarray, primary screen, stem cell growth factor project, biochemical, small-molecule microarray, fluorescence 635/667 (AID 1087); conditions: higher = more signal;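 note: score merges spot fluorescence at 667nm with spot signal to noise ratio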
# [11] = system: PRMT1 (protein arginine N-methyltransferase 1); assay: small molecules binding arginine methyltransferase PRMT1 – biochemical, small-molecule microarray, 635 nm fluorescence, primary screen (AID 1088); conditions: higher = more signal;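 note: binding of Prmt1 protein to compounds spotted on small-molecule microarray slides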
# [12] = growth effects on S. cerevisiae YJM789 – YJM789 clinical isolate, OD600, 24 h, basal, primary screen (AID 1089); conditions: higher = more signal, called active from +8 up or from −8 down;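 note: growth of clinical yeast isolate S. cerevisiae YJM 789 seeded 1000 cells per well; test concentration not given here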
# [13] = S. pombe growth modifiers, basal conditions – strain 972, OD600, 24 h, no modulator, primary screen (AID 1090);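 note: basal condition with compound alone and no growth modifier present; test concentration not given here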; conditions: S. pombe 972 growth, higher = more signal, called active from +8 up or from −8 down
# [14] = budding yeast growth modifiers under rapamycin – strain BY4716, OD600, 96 h, primary screen (AID 1091); note: test concentration not given here; conditions: S. cerevisiae BY4716 + rapamycin, higher = more signal, called active from +8 up or from −8 down
# [15] = molecular target: Torsin-1A-interacting protein 2 (Homo sapiens) (UniProt Q8NFQ8); assay: small molecules binding lysate-expressed LULL1 – cell lysate, human LULL1 lysate, 635/667 nm fluorescence, primary screen (AID 1092); conditions: small-molecule microarray, hLULL1 lysate binding, 635 nm fluorescence; higher = more signal;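 note: probe is lysate of COS7 cells overexpressing human LULL1; score merges per-feature 667 nm fluorescence with signal-to-noise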
# [16] = optical density change of DRC41 E. coli – strain DRC41, OD650, 24 h, E. coli filamentation project, primary screen (AID 1093);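 note: MC1000 strain lacking acrAB efflux and sulA so SOS filamentation is blocked; test concentration not given here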; conditions: E. coli DRC41 growth, higher = more signal, called active from +8 up or from −8 down
# [17] = probe aLefty2 binding to arrayed compounds – biochemical, biotinylated probe, 635/667 nm fluorescence, primary screen (AID 1094); conditions: small-molecule microarray, higher = more signal;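 note: score merges spot fluorescence near 667 nm with spot signal-to-noise ratio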
# [18] = system: Noggin (protein binding on small-molecule microarray); assay: small molecules binding Noggin protein – biochemical, 635/667 nm fluorescence, primary screen (AID 1095); conditions: 635 nm fluorescence, higher = more signal;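 note: score merges 667 nm feature fluorescence with signal to noise over triplicate slides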
# [19] = molecular target: Neurogenic locus notch homolog protein 3 (Homo sapiens) (UniProt Q9UM47); assay: small molecules binding NOTCH3 protein – biochemical, 635/667 nm fluorescence, primary screen (AID 1096); conditions: small-molecule microarray, 635 nm fluorescence, higher = more signal
# [20] = probe aEGFR binding to arrayed compounds – biochemical, biotinylated probe, 635/667 nm fluorescence, primary screen (AID 1097); conditions: small-molecule microarray, higher = more signal;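 note: probe is a biotinylated anti-EGFR antibody binding compounds printed on slides; score combines fluorescence near 667 nm and signal to noise of each spot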
# Torsin-1A-interacting protein 2 (Homo sapiens), sequence (Q8NFQ8 whole entry, looked up): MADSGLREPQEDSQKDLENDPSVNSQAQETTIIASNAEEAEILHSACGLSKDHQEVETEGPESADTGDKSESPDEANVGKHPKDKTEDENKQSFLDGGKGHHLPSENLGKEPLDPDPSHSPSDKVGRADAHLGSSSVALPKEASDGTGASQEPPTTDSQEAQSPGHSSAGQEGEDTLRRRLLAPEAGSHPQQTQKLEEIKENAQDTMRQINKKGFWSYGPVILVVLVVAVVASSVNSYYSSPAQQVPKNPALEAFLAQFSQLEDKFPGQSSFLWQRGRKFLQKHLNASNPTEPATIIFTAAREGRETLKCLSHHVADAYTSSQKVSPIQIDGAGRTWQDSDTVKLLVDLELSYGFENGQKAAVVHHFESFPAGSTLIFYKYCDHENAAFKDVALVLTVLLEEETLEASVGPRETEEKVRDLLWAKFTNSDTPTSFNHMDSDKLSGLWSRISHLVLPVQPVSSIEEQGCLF
# Neurogenic locus notch homolog protein 3 (Homo sapiens), sequence (Q9UM47 whole entry, looked up): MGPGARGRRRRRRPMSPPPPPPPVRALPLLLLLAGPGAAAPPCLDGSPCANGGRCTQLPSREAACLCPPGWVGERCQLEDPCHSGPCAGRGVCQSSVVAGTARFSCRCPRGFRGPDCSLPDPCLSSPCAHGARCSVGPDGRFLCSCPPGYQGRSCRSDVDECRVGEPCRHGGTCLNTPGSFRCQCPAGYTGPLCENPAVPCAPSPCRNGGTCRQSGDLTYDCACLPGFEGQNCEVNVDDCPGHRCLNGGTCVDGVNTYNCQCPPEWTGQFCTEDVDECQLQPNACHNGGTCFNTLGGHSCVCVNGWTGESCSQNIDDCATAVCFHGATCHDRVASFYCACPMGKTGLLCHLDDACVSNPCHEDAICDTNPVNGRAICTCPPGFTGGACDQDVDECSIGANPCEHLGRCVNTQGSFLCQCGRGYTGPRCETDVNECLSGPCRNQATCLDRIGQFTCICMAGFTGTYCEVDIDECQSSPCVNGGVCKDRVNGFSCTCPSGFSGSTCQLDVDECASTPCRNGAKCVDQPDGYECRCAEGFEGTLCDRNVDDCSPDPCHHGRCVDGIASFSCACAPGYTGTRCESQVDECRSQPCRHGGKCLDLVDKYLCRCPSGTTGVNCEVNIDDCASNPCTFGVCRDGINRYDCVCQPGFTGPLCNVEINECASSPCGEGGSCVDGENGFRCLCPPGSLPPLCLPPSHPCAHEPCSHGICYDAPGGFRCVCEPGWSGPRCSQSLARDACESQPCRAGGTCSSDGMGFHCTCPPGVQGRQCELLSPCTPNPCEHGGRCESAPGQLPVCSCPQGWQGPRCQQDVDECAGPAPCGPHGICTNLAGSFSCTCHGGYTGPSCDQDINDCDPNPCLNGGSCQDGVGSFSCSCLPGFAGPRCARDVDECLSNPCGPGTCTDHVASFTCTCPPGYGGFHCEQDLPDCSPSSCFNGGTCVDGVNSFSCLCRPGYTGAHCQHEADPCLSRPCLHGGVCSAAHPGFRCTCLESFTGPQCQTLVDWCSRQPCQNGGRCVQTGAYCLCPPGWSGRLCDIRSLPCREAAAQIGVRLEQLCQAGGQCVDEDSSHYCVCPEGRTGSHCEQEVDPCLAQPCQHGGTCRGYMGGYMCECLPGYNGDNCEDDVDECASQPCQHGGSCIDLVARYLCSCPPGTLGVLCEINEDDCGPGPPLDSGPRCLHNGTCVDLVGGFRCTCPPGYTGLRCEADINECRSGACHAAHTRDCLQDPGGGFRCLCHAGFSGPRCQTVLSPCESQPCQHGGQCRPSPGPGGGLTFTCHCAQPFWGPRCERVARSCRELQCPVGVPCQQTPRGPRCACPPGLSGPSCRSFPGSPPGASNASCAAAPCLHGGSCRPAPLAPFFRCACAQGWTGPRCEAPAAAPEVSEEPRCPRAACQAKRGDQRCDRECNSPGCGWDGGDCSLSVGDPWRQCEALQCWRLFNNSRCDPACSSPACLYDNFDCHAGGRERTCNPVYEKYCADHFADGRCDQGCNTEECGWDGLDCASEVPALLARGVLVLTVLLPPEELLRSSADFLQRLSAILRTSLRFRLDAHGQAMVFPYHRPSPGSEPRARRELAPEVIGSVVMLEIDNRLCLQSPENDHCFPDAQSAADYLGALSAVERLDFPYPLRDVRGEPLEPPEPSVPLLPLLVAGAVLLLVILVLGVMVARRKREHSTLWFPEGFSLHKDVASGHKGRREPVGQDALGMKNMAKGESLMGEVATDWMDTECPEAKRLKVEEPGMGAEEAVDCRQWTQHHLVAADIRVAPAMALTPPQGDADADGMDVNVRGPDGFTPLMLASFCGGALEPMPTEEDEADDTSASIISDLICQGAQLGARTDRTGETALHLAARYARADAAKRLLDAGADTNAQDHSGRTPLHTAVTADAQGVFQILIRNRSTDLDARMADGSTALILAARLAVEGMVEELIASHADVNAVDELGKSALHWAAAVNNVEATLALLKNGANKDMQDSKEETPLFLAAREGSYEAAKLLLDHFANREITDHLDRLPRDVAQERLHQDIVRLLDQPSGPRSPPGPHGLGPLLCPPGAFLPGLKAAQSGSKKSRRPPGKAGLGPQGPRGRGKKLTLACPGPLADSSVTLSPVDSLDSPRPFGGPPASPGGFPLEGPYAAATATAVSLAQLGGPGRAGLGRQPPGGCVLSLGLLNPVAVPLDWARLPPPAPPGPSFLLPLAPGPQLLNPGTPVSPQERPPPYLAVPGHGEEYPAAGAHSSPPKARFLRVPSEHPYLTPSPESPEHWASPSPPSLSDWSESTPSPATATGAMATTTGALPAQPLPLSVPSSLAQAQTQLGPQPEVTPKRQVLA
# Pro-neuregulin-1, membrane-bound isoform (Homo sapiens), sequence (Q02297 whole entry, looked up, the tested form may be a part, canonical isoform): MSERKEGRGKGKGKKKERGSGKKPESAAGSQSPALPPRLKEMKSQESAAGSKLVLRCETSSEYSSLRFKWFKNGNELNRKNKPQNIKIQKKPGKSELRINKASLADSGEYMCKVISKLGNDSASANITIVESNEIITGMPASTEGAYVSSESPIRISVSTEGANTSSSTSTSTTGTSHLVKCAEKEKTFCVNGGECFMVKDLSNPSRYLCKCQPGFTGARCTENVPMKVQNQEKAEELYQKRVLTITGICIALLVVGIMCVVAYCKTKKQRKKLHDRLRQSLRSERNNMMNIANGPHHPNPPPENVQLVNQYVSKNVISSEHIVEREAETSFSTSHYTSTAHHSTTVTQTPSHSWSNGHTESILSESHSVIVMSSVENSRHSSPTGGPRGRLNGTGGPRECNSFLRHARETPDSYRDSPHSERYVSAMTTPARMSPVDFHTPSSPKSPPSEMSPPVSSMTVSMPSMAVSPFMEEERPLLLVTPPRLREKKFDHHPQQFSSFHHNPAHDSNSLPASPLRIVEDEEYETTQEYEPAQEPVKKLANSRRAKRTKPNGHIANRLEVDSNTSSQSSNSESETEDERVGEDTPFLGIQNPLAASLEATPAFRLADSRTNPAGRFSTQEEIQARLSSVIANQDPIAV
SMILES,composite z-score [1],composite z-score [2],composite z-score [3],composite z-score [4],composite z-score [5],composite z-score [6],composite z-score [7],z-score [8],composite z-score [9],composite z-score [10],composite z-score [11],z-score [12],z-score [13],z-score [14],composite z-score [15],z-score [16],composite z-score [17],composite z-score [18],composite z-score [19],composite z-score [20]
CC(C)C(CO)N1C(=O)[C@@H]2C3C(=O)OCCC/C=C\[C@H]3OC23C=CCN(C(C)(C)C)C(=O)[C@@H]13 (stereo not given in full),-0.0102,-0.311,-0.133,-0.394,-1.02,-0.596,1.06,-0.241 (inactive),-0.418,0.0274,-0.429,0.465 (inactive),-0.415 (inactive),0.0032 (inactive),0.895,-0.787 (inactive),-0.259,-0.733,-0.354,-0.259
C[C@H]1NC(=O)[C@@]23C(=O)N[C@@H](Cc4ccccc4)C2[C@H](C)[C@@]2(C)O[C@H]2C3/C=C/C/C=C\CNC(=O)[C@H](Cc2ccccc2)NC1=O (stereo not given in full),-0.536,0.0198,-0.206,0.533,-0.158,1.4,1.11,1.8 (inactive),-0.107,-0.137,0.44,0.907 (inactive),-0.236 (inactive),0.952 (inactive),0.834,-0.225 (inactive),-0.213,1.22,0.967,-0.096
COC(=O)[C@@]1(Cc2ccc(OC)cc2)[C@@H]2C(=CC(=O)[C@H]2CC(=O)C(=O)N(C)C)CN1C(=O)c1ccccc1,0.928,-0.262,0.0921,0.582,1.77,1.39,1.18,1.46 (inactive),1.97,0.177,0.464,0.244 (inactive),0.693 (inactive),2.88 (inactive),3.54,-1.08 (inactive),0.413,-0.343,1.03,0.0364
C[C@@H]1ON(c2ccc(C(=O)OC(C)(C)C)cc2)[C@H](c2ccc(O)cc2)[C@H]1C(=O)N1C(=O)OC[C@H]1Cc1ccccc1,-0.521,0.707,-0.109,0.8,1.37,0.803,1.05,0.0087 (inactive),0.236,-0.0645,1.56,0.465 (inactive),-0.29 (inactive),1.84 (inactive),1.24,-0.63 (inactive),-0.146,0.525,1.12,-0.0333
